Assay results: PubChem BioAssay (NCATS)
Records with an inconclusive call do not appear. A number with no mark means an inactive call. Calls of active or inactive are those of the source. The call rests on the fitted dose curve; in most records, active means well fitted curve in the direction sought with a large enough effect; inconclusive means small, poorly fitted or top-dose-only effect, or another doubt; inactive means no such curve, though single readings can be large; an effect the other way counts as inactive or inconclusive.

Key:
[1] = Quantitative High-Throughput drug screen in 47 multiple myeloma cell lines against the NCATS MIPE library collection: KMS12BM_JCRB cell viability assay (AID 1918971); further: nearly all actives have a fitted effect of over 35% in size
How it was run: (§1)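 CellTiter-Glo luminescence (ATP) after 48 h compound exposure, 37C/5% CO2; 500 cells/well; MIPE 4.0 approved/investigational drugs pinned in; DMSO = 100%, media only = 0% viability.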

[2] = Quantitative High-Throughput drug screen in 47 multiple myeloma cell lines against the NCATS MIPE library collection: KMS12PE_JCRB cell viability assay (AID 1918972); further: nearly all actives have a fitted effect of over 30% in size; on viability: series mostly up to about 46 µM
How it was run: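 Approved and investigational drugs from MIPE 4.0 were added by pin tool to 500 cells per well. After 48 hours at 37C, ATP-based CellTiter-Glo luminescence indicated remaining viability.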

[3] = Quantitative High-Throughput drug screen in 47 multiple myeloma cell lines against the NCATS MIPE library collection: KMS20_JCRB cell viability assay (AID 1918973); further: nearly all actives have a fitted effect of over 45% in size
How it was run: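 Myeloma cells (500 per well) were exposed to MIPE 4.0 compounds by pin transfer and incubated 48 hours at 37C, 5% CO2. Viability was read as ATP by CellTiter-Glo luminescence, normalised to DMSO (100%) and media-only (0%) wells.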

[4] = Quantitative High-Throughput drug screen in 47 multiple myeloma cell lines against the NCATS MIPE library collection: KMS26_JCRB cell viability assay (AID 1918975); further: nearly all actives have a fitted effect of over 45% in size
How it was run: as §1

[5] = Quantitative High-Throughput drug screen in 47 multiple myeloma cell lines against the NCATS MIPE library collection: MMM1_PLB cell viability assay (AID 1918976); further: nearly all actives have a fitted effect of over 35% in size
How it was run: (§2)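 MIPE 4.0 approved/investigational drugs; 500 cells/well; 48 h 37 °C humidified 5% CO2; CTG luminescence readout; DMSO = 100%, media = 0% viability.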

[6] = Quantitative High-Throughput drug screen in 47 multiple myeloma cell lines against the NCATS MIPE library collection: MOLP8_DSMZ cell viability assay (AID 1918977); further: nearly all actives have a fitted effect of over 45% in size
How it was run: as §2

[7] = Quantitative High-Throughput drug screen in 47 multiple myeloma cell lines against the NCATS MIPE library collection: NCIH929_DSMZ cell viability assay (AID 1918978); further: nearly all actives have a fitted effect of over 35% in size
How it was run: as §2

[8] = Quantitative High-Throughput drug screen in 47 multiple myeloma cell lines against the NCATS MIPE library collection: OCIMY1_PLB cell viability assay (AID 1918979); further: nearly all actives have a fitted effect of over 35% in size; on viability: series mostly up to about 46 µM
How it was run: as §2

[9] = Quantitative High-Throughput drug screen in 47 multiple myeloma cell lines against the NCATS MIPE library collection: MM1R_ATCC cell viability assay (AID 1918981); further: nearly all actives have a fitted effect of over 35% in size
How it was run: as §2

[10] = Quantitative High-Throughput drug screen in 47 multiple myeloma cell lines against the NCATS MIPE library collection: LP1_DSMZ cell viability assay (AID 1918982); further: nearly all actives have a fitted effect of over 35% in size
How it was run: as §2

[11] = Quantitative High-Throughput drug screen in 47 multiple myeloma cell lines against the NCATS MIPE library collection: KMS28PE_JCRB cell viability assay (AID 1918983); further: nearly all actives have a fitted effect of over 35% in size
How it was run: as §2

[12] = Quantitative High-Throughput drug screen in 47 multiple myeloma cell lines against the NCATS MIPE library collection: L363_DSMZ cell viability assay (AID 1918984); further: nearly all actives have a fitted effect of over 40% in size
How it was run: as §2

[13] = Quantitative High-Throughput drug screen in 47 multiple myeloma cell lines against the NCATS MIPE library collection: OCIMY5_PLB cell viability assay (AID 1918988); further: nearly all actives have a fitted effect of over 65% in size
How it was run: as §2

[14] = Quantitative High-Throughput drug screen in 47 multiple myeloma cell lines against the NCATS MIPE library collection: OPM1_PLB cell viability assay (AID 1918989); further: nearly all actives have a fitted effect of over 40% in size
How it was run: as §2

[15] = Quantitative High-Throughput drug screen in 47 multiple myeloma cell lines against the NCATS MIPE library collection: SKMM1_PLB cell viability assay (AID 1919863); details: SKMM1 myeloma viability, CellTiter-Glo ATP, 48 h; viability: active compounds read low; further: nearly all actives have a fitted effect of over 35% in size; on viability: series mostly up to about 46 µM
How it was run: as §2

[16] = Quantitative High-Throughput drug screen in 47 multiple myeloma cell lines against the NCATS MIPE library collection: XG6_PLB cell viability assay (AID 1919865); further: nearly all actives have a fitted effect of over 40% in size
How it was run: as §2

[17] = Quantitative High-Throughput drug screen in 47 multiple myeloma cell lines against the NCATS MIPE library collection: OCIMY7_PLB cell viability assay (AID 1918987); further: nearly all actives have a fitted effect of over 65% in size
How it was run: as §2

[18] = Quantitative High-Throughput drug screen in 47 multiple myeloma cell lines against the NCATS MIPE library collection: U266_ATCC cell viability assay (AID 1919864); further: nearly all actives have a fitted effect of over 35% in size
How it was run: as §2

[19] = Quantitative High-Throughput drug screen in 47 multiple myeloma cell lines against the NCATS MIPE library collection: MM1S_ATCC cell viability assay (AID 1918980); further: nearly all actives have a fitted effect of over 45% in size
How it was run: as §2

[20] = Quantitative High-Throughput drug screen in 47 multiple myeloma cell lines against the NCATS MIPE library collection: KMS34_JCRB cell viability assay (AID 1918985); further: nearly all actives have a fitted effect of over 40% in size
How it was run: as §2
Potency means the concentration at half of the fitted maximal effect.

Structure (SMILES): Cc1cc(=O)oc2cc(O)ccc12
- Potency [1]: inactive
- Potency [2]: inactive
- Potency [3]: inactive
- Potency [4]: inactive
- Potency [5]: 0.296 µM (active)
- Potency [6]: inactive
- Potency [7]: inactive
- Potency [8]: inactive
- Potency [9]: 6.62 µM (active)
- Potency [10]: inactive
- Potency [11]: inactive
- Potency [12]: inactive
- Potency [13]: inactive
- Potency [14]: inactive
- viability [15]: 114%

Structure (SMILES): Clc1ccc(C(Cn2ccnc2)OCc2c(Cl)cccc2Cl)c(Cl)c1 (configuration not stated)
- Potency [1]: 23.5 µM (active)
- Potency [2]: 14.8 µM (active)
- Potency [12]: 18.7 µM (active)
- Potency [15]: 26.4 µM (active)
- Potency [16]: 26.4 µM (active)

Structure (SMILES): Nc1ccn([C@@H]2O[C@H](CO)[C@@H](O)C2O)c(=O)n1 (some centres not stated)
- Potency [1]: inactive
- Potency [2]: inactive
- Potency [6]: inactive
- Potency [9]: inactive
- Potency [11]: inactive
- Potency [17]: inactive
- Potency [14]: inactive
- viability [15]: 123%
- Potency [18]: inactive

Structure (SMILES): CCC[C@@H]1C[C@@H](C(=O)N[C@@H]([C@H]2O[C@H](SC)[C@H](O)[C@@H](O)[C@H]2O)[C@@H](C)O)N(C)C1
- Potency [1]: 2.64 µM (active)
- Potency [2]: inactive
- Potency [4]: inactive
- Potency [6]: inactive
- Potency [7]: inactive
- Potency [19]: inactive
- Potency [9]: inactive
- Potency [10]: inactive
- Potency [11]: inactive
- Potency [14]: inactive
- Potency [18]: inactive
- Potency [16]: inactive

Structure (SMILES): CCOC(=O)C1=C(O)C(=O)N(Cc2ccccc2)C1
- Potency [1]: inactive
- Potency [2]: inactive
- Potency [6]: inactive
- Potency [7]: inactive
- Potency [8]: inactive
- Potency [11]: inactive
- Potency [14]: inactive
- viability [15]: 107%
- Potency [18]: inactive

Structure (SMILES): O=C(NOCC1CC1)c1ccc(F)c(F)c1Nc1ccc(I)cc1Cl
- Potency [1]: 20.9 µM (active)
- Potency [2]: 14.8 µM (active)
- Potency [3]: 0.59 µM (active)
- Potency [6]: 14.8 µM (active)
- Potency [7]: 20.9 µM (active)
- Potency [19]: 23.5 µM (active)
- Potency [12]: 18.7 µM (active)
- Potency [20]: 23.5 µM (active)
- Potency [14]: 18.7 µM (active)
- Potency [15]: 20.9 µM (active)
- Potency [16]: 6.62 µM (active)

Structure (SMILES): Cc1ccc(Nc2nccc(N(C)c3ccc4c(C)n(C)nc4c3)n2)cc1S(N)(=O)=O
- Potency [1]: 18.7 µM (active)
- Potency [2]: 16.6 µM (active)
- Potency [4]: 23.5 µM (active)
- Potency [12]: 11.8 µM (active)
- Potency [13]: 16.6 µM (active)
- Potency [14]: 14.8 µM (active)

Structure (SMILES): C[C@H](Cn1cnc2c(N)ncnc21)OCP(=O)(O)O
- Potency [1]: inactive
- Potency [2]: inactive
- Potency [3]: inactive
- Potency [4]: inactive
- Potency [6]: inactive
- Potency [7]: inactive
- Potency [9]: inactive
- Potency [12]: inactive
- Potency [20]: inactive
- Potency [13]: inactive
- Potency [14]: inactive
- Potency [16]: inactive

Structure (SMILES): CCCCc1ccc2nc(NC(=O)OC)[nH]c2c1
- Potency [1]: 0.0093 µM (active)
- Potency [2]: 0.0047 µM (active)
- Potency [4]: 1.48 µM (active)
- Potency [7]: 0.935 µM (active)
- Potency [9]: 0.059 µM (active)
- Potency [10]: 0.0187 µM (active)
- Potency [11]: 0.0148 µM (active)
- Potency [20]: 0.0148 µM (active)
- Potency [14]: 0.0209 µM (active)
- Potency [15]: 0.0469 µM (active)
- Potency [18]: 0.743 µM (active)

Structure (SMILES): O=C(c1ccccc1)c1ccc2n1CCC2C(=O)O (configuration not stated)
- Potency [1]: inactive
- Potency [2]: inactive
- Potency [3]: 8.33 µM (active)
- Potency [4]: 1.48 µM (active)
- Potency [6]: inactive
- Potency [7]: 5.26 µM (active)
- Potency [8]: inactive
- Potency [19]: 1.05 µM (active)
- Potency [9]: 2.09 µM (active)
- Potency [10]: inactive
- Potency [11]: inactive
- Potency [12]: inactive
- Potency [20]: inactive
- Potency [17]: 7.43 µM (active)
- Potency [14]: 20.9 µM (active)
- viability [15]: 105%

Structure (SMILES): CCOC(=O)C(C)Oc1cccc2c(=O)n(CC(=O)Nc3ccc4c(c3)OCCO4)ccc12 (configuration not stated)
- Potency [1]: 23.5 µM (active)
- Potency [2]: inactive
- Potency [7]: inactive
- Potency [8]: inactive
- Potency [12]: 9.35 µM (active)
- Potency [20]: inactive

Structure (SMILES): COCCCOc1ccnc(CS(=O)c2nc3ccccc3[nH]2)c1C (configuration not stated)
- Potency [1]: inactive
- Potency [2]: inactive
- Potency [4]: inactive
- Potency [7]: inactive
- Potency [8]: inactive
- Potency [9]: inactive
- Potency [11]: inactive
- Potency [12]: inactive
- Potency [20]: inactive
- Potency [14]: inactive
- Potency [16]: 10.5 µM (active)

Structure (SMILES): CCCCCCCCOc1ccccc1C(=O)Nc1ccc(C(=O)OCC[N+](C)(CC)CC)cc1
- Potency [1]: 18.7 µM (active)
- Potency [2]: 4.69 µM (active)
- Potency [3]: 16.6 µM (active)
- Potency [4]: 16.6 µM (active)
- Potency [6]: 20.9 µM (active)
- Potency [7]: 20.9 µM (active)
- Potency [12]: 4.69 µM (active)
- Potency [20]: 23.5 µM (active)
- Potency [13]: 20.9 µM (active)
- Potency [14]: 18.7 µM (active)
- Potency [15]: 26.4 µM (active)
- Potency [16]: 16.6 µM (active)

Structure (SMILES): O=C1CCc2ccc(OCCCCN3CCN(c4cccc(Cl)c4Cl)CC3)cc2N1
- Potency [1]: 11.8 µM (active)
- Potency [2]: 5.26 µM (active)
- Potency [8]: inactive
- Potency [11]: 18.7 µM (active)
- Potency [14]: 18.7 µM (active)
- viability [15]: 132%

Structure (SMILES): N=C(N)c1ccc2cc(OC(=O)c3ccc(N=C(N)N)cc3)ccc2c1
- Potency [1]: 23.5 µM (active)
- Potency [2]: inactive
- Potency [7]: inactive
- Potency [19]: inactive
- Potency [9]: inactive
- Potency [10]: inactive
- Potency [20]: 6.62 µM (active)
- Potency [15]: 8.33 µM (active)
- Potency [16]: inactive

Structure (SMILES): CC[C@]1(O)C[C@H]2CN(CCc3c([nH]c4ccccc34)[C@@](C(=O)OC)(c3cc4c(cc3OC)N(C=O)[C@H]3[C@@](O)(C(=O)OC)[C@H](OC(C)=O)[C@]5(CC)C=CCN6CC[C@]43[C@@H]65)C2)C1
- Potency [1]: 0.0019 µM (active)
- Potency [2]: 0.0743 µM (active)
- Potency [3]: 0.0148 µM (active)
- Potency [4]: 0.0372 µM (active)
- Potency [7]: 0.0235 µM (active)
- Potency [8]: 0.059 µM (active)
- Potency [11]: 0.0047 µM (active)
- Potency [12]: 0.132 µM (active)
- Potency [20]: 0.0019 µM (active)
- Potency [14]: 0.0053 µM (active)
- Potency [15]: 0.0053 µM (active)
- Potency [16]: inactive

Structure (SMILES): Clc1ccc(C(Cn2ccnc2)OCc2ccc(Sc3ccccc3)cc2)c(Cl)c1 (configuration not stated)
- Potency [1]: 26.4 µM (active)
- Potency [2]: 18.7 µM (active)
- Potency [5]: 23.5 µM (active)
- Potency [19]: 18.7 µM (active)
- Potency [9]: 26.4 µM (active)
- Potency [10]: 23.5 µM (active)
- Potency [12]: 20.9 µM (active)
- Potency [17]: 26.4 µM (active)
- Potency [13]: 26.4 µM (active)
- Potency [18]: inactive
